# Inconclusive results are not listed. Where a call stands in place of a potency, no number is given. The source made the active and inactive calls. Calls come from the whole dose curve; as a rule, active = well fitted curve in the direction sought with a large enough effect; inconclusive = small, poorly fitted or top-dose-only effect, or another doubt; inactive = no such curve, though single readings can be large; an effect the other way counts as inactive or inconclusive.
# Columns and labels:
# [1] = qHTS for differential inhibitors of proliferation of Plasmodium falciparum line 3D7 (AID 1876); conditions: P. falciparum 3D7 proliferation inhibition; series mostly up to 28.7 µM
# [2] = qHTS for differential inhibitors of proliferation of Plasmodium falciparum line D10 (AID 1877); conditions: series mostly up to 28.7 µM;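 note: parasites grown with compound for 72 h before DNA staining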
# [3] = qHTS for differential inhibitors of proliferation of Plasmodium falciparum line HB3 (AID 1886); conditions: Potency: Plasmodium falciparum HB3 proliferation inhibition; series mostly up to 28.7 µM;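 note: parasites grown with compound for 72 h before SYBR Green readout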
# [4] = qHTS for differential inhibitors of proliferation of Plasmodium falciparum line W2 (AID 1883); conditions: Potency: Plasmodium falciparum W2 proliferation inhibition; series mostly up to 28.7 µM;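 note: parasites grown with compound for 72 h before lysis and staining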
# [5] = Quantitative high throughput screen for delayed death inhibitors of the malarial parasite plastid, 48 hour incubation (AID 488752); conditions: Plasmodium falciparum growth; series mostly up to 28.7 µM; note: nearly all actives have a fitted effect of over 65% in size
# How it was run: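 One-generation (48 h) growth assay: a decrease in luciferase signal from an integrated reporter in P. falciparum-infected red cells (0.1% parasitemia, 2% hematocrit) after compound exposure at 37 C indicates parasite inhibition.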
# Potency is the fitted concentration of half-maximal effect.
SMILES,Potency [1],Potency [2],Potency [3],Potency [4],Potency [5]
CCN1C[C@]2(C)CC[C@H](O)[C@@]34[C@@H]5C[C@@H]6[C@@H](OC)C[C@@](O)(C5[C@H]6O)[C@@H](C[C@@H]23)[C@@H]14,inactive,inactive,inactive,,
C=CCN1CC[C@@]2(C)c3cc(O)ccc3CC1[C@@H]2C,,12.6 µM (active),,6.31 µM (active),inactive
CCCCN1C2CCC1CC(OC(c1ccc(F)cc1)c1ccc(F)cc1)C2 (configuration not stated),0.891 µM (active),2.24 µM (active),1 µM (active),0.631 µM (active),7.38 µM (active)
CCCN1CCCC(c2cccc(O)c2)C1 (configuration not stated),inactive,inactive,inactive,8.91 µM (active),inactive
COc1ccc2c3c1O[C@H]1C(=O)CC[C@@]4(O)C(C2)N(CC2CC2)CCC314 (some centres not stated),inactive,inactive,inactive,11.2 µM (active),inactive
CC1Cc2cc3c(cc2C(c2ccc(N)cc2)=NN1)OCO3 (configuration not stated),,inactive,,2.24 µM (active),inactive
CCNC(=O)[C@H]1O[C@@H](n2cnc3c(N)ncnc32)[C@H](O)[C@H]1O,inactive,inactive,inactive,inactive,inactive
CCN(CC)C(=O)N[C@@H]1C[C@@H]2c3cccc4[nH]cc(c34)C[C@H]2N(C)C1,0.398 µM (active),,0.891 µM (active),0.891 µM (active),
NCC#Cc1ccccc1,inactive,inactive,inactive,12.6 µM (active),inactive
CCCN1CCC[C@@H]2Cc3n[nH]cc3C[C@H]21,inactive,inactive,inactive,,inactive
C[C@]12CC[C@H]3[C@@H](CCC4C[C@H](O)CC[C@@]43C)[C@@H]1CC[C@@H]2O (some centres not stated),inactive,inactive,inactive,inactive,inactive
CCCN1CCC[C@@H](c2cccc(C#N)c2)C1,inactive,inactive,inactive,11.2 µM (active),inactive
CN1C[C@@H](CS(=O)(=O)N(C)C)C[C@@H]2c3cccc4c3c(cn4C)C[C@H]21,3.98 µM (active),,,3.55 µM (active),
CCCN(CCC)C(=O)Cc1c(-c2ccc(Cl)cc2)nc2c(Cl)cc(Cl)cn12,,,inactive,,inactive
C[N+]1(C)C2CC(OC(=O)C(CO)c3ccccc3)CC1C1OC12 (configuration not stated),inactive,inactive,inactive,inactive,inactive
N#CC(=Cc1ccc(O)c(O)c1)C(N)=S,,inactive,,,inactive
CCC(CO)NC(=O)[C@@H]1C=C2c3cccc4[nH]cc(c34)C[C@H]2N(C)C1 (some centres not stated),14.1 µM (active),,10 µM (active),12.6 µM (active),inactive
CC12CCC3C(CCC4=C(O)C(=O)CCC43C)C1CCC2=O (configuration not stated),inactive,inactive,,,inactive
CCCC[N+]1(C)C2CC(OC(=O)C(CO)c3ccccc3)CC1C1OC12 (configuration not stated),,inactive,inactive,,inactive

# From PubChem BioAssay (NCATS)
